PubChem BioAssay AID763 (NMMLSC, 2007)
Unmarked numbers belong to inactive results. Active and inactive are the calls of the source. No rule for the calls is given here.

Target: fMet-Leu-Phe receptor (Homo sapiens) (UniProt P21462)
Assay: FPR1 fluorescent ligand binding inhibitors, SAR follow-up, selectivity assay for FPRL1 ligand SAR project, cell-based, single concentration (AID 763)
Details: FPR1-expressing cells, stronger effect = higher value; at 5.4 µM unless noted

Sequence of fMet-Leu-Phe receptor (Homo sapiens) (P21462 whole entry, looked up): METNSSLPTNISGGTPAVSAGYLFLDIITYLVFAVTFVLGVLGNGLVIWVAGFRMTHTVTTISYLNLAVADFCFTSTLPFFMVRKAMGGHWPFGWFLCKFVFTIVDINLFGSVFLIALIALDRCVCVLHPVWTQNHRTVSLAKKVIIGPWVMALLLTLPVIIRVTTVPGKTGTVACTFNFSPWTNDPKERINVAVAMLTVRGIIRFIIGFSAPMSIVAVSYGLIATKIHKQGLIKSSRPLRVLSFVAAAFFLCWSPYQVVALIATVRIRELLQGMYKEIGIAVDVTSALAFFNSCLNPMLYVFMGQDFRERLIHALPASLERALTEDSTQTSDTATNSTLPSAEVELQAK

| Compound | inhibition |
| --- | --- |
| CCC(CC)C(=O)Nc1cc(-c2cn3cccnc3n2)ccc1OC | -5.9% [at 6.6 µM] |
| CCC(=O)Nc1cccc(-c2cn3cccnc3n2)c1 | -0.2% [at 8.3 µM] |
| O=C(O)C1CC=CCC1C(=O)N1CCN(c2nc(-c3ccccc3Cl)c3cc(Br)ccc3n2)CC1 (centres undefined) | 5.3% [at 4 µM] |
| COc1cccc(-c2cc(C(F)(F)F)nc(N3CCN(c4ccccc4OC)CC3)n2)c1 | -2.3% [at 5 µM] |
| Clc1cccc(-c2nc(N3CCN(Cc4ccccc4)CC3)nc3c2COc2ccccc2-3)c1 | 5.3% [at 4.7 µM] |
| O=C(N1CCN(c2nc(-c3ccccc3)c3cc([N+](=O)[O-])ccc3n2)CC1)C(F)(F)F | -1.2% [at 5.2 µM] |
| COc1ccc(-c2cn3cccnc3n2)cc1NC(=O)COc1ccc(Cl)cc1 | -3.3% |
| Cc1nc2c3c(-c4ccccc4)nc(N4CCN(C)CC4)nc3nn2c(C)c1CCC(=O)O | 0% [at 5 µM] |
| COc1ccc(-c2cn3cccnc3n2)cc1NC(=O)c1ccccc1Cl | -3.1% [at 5.9 µM] |
| CCOc1cc(C(=O)Nc2cc(-c3cn4cccnc4n3)ccc2OC)cc(OCC)c1OCC | 0% [at 4.7 µM] |
| Clc1cccc(-c2nc(N3CCN(C4CCCCC4)CC3)nc3c2COc2ccccc2-3)c1 | -4.5% [at 4.8 µM] |
| N#Cc1cc(-c2ccccc2)nc(N2CCN(c3ccccc3)CC2)n1 | -6% [at 6.5 µM] |
| COc1ccc(-c2cn3cccnc3n2)cc1NC(=O)c1cccc(Cl)c1 | 3.4% [at 5.9 µM] |
| COc1ccc(-c2cc(C#N)nc(N3CCN(c4ccccc4)CC3)n2)cc1 | 2.6% [at 6 µM] |
| Cc1ccc(-c2cn3cccnc3n2)cc1NC(=O)C(C)C | 3.7% [at 7.6 µM] |
| FC(F)(F)c1cc(-c2ccccc2)nc(N2CCN(c3ccccc3)CC2)n1 | 2.9% [at 5.8 µM] |
| COc1ccc(-c2cc(C(F)(F)F)nc(N3CCN(c4ccc(F)cc4)CC3)n2)cc1OC | -1.4% [at 4.8 µM] |

| Compound | inhibition |
| --- | --- |
| COc1ccc(-c2cn3cccnc3n2)cc1NC(=O)c1c(-c2ccccc2Cl)noc1C | 2.7% [at 4.8 µM] |
| COc1ccc(-c2cc(C(F)(F)F)nc(N3CCN(C)CC3)n2)cc1 | 2.1% [at 6.3 µM] |
| COc1ccc(-c2cn3cccnc3n2)cc1NC(=O)c1cccc(F)c1 | -0.9% [at 6.1 µM] |
| FC(F)(F)c1nc(N2CCN(Cc3ccccc3)CC2)nc2c1CCCCC2 | 0.9% [at 5.7 µM] |
| CC1(C)CC(=O)c2cnc(N3CCN(Cc4ccc5c(c4)OCO5)CC3)nc2C1 | 11.3% [at 5.6 µM] |
| CCOC(=O)N1CCN(c2nc(-c3ccccc3Cl)c3cc(Br)ccc3n2)CC1 | 1.8% [at 4.7 µM] |
| COc1ccc(-c2cc(C(F)(F)F)nc(N3CCN(c4ccccc4)CC3)n2)cc1OC | 54.8% [at 5 µM] (active) |
| Cc1ccc2nc(N3CCN(C(=O)CC4(CC(=O)O)CCCC4)CC3)nc(-c3ccccc3)c2c1 | 0.5% [at 4.7 µM] |
| O=C(O)CCCC(=O)N1CCN(c2nc(-c3ccccc3)c3ccccc3n2)CC1 | -2.1% [at 5.5 µM] |
| COc1ccc(C(=O)Nc2cc(-c3cn4cccnc4n3)ccc2OC)cc1 | 3.4% [at 5.9 µM] |
| COc1ccccc1-c1cc(C(F)(F)F)nc(N2CCN(c3ccccc3OC)CC2)n1 | -2.2% [at 5 µM] |
| COc1ccc(-c2cn3cccnc3n2)cc1NC(=O)c1ccco1 | 1.3% [at 6.7 µM] |
| COc1ccc(-c2nc(N3CCN(C)CC3)[nH]c(=O)c2C#N)cc1 | -1.7% [at 6.8 µM] |
| COc1ccc(-c2cn3cccnc3n2)cc1NC(=O)c1ccc(OC)c(OC)c1 | -5.3% [at 5.5 µM] |
| COc1ccc(-c2cn3cccnc3n2)cc1NC(=O)C(C)(C)C | 1.9% [at 6.9 µM] |
| CCOC(=O)N1CCN(c2nc(-c3ccccc3)cc(C(F)(F)F)n2)CC1 | 1.5% [at 5.8 µM] |
| FC(F)(F)c1cc(-c2ccccc2)nc(N2CCN(Cc3ccccc3)CC2)n1 | -9.1% [at 5.6 µM] |
